Bioassay records deposited in PubChem by Broad Institute.
ERAP1 HTS inh = human ERAP1 aminopeptidase inhibitors, primary screen, biochemical, single point, plate reader | AID 652197, 2013 | 340,000 tested, 0.15% active | inhibition, % at 10.7 µM | Endoplasmic reticulum aminopeptidase 1 (Homo sapiens), Q9NZ08 | recombinant ERAP1, Leu-AMC fluorescence, 60 min;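 active = mean replicate inhibition of at least 30%, or all replicates individually reaching that 30% level; inactive = mean below 30% and not every replicate reaching it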
SIRT5 block = SIRT5 desuccinylase inhibitors, primary screen, biochemical, fluorescence imaging, single point, set 5 | Purified SirT5, succinyl-peptide AMC, trypsin-coupled fluorescence | inhibition, % at 15 µM | 330,000 tested, 1.1% active; in the data active = inhibition above about 15%
FGF22 binding = binders of human FGF22 protein, primary screen, FGF22 synaptogenesis inhibitor project, biophysical, thermal shift, single point | Fibroblast growth factor 22 (Homo sapiens), Q9HCT0 | recombinant FGF22 thermal shift, SYPRO orange fluorescence; percent of sucrose octasulfate shift, DMSO zero | activity (Tm shift, normalised), % at 9.99 µM | 340,000 tested, 1.5% active;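 active = mean Tm shift, scaled 0 neutral to 100 positive control, at about 1.3% or above, every replicate too, limit read from the data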
CASP6 VEID inh = human caspase-6 inhibitors, primary screen, biochemical, VEID-R110 fluorescence, single point, set 2 | purified caspase-6, Z-VEID-R110 cleavage fluorescence | P55212 | inhibition, % at 12.5 µM | 350,000 tested, 0.53% active;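 active = mean inhibition across replicates at least about 35%, with every replicate also reaching that limit, limit read from the data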
Numbers stand for hits; n = inactive; x = no result shown; ! = a repeat was not active. Compounds with a hit are over-represented: about 3.1% of the library has one in this group of screens.

SMILES | ERAP1 HTS inh | SIRT5 block | FGF22 binding | CASP6 VEID inh
Cc1ccc(CNC(=O)CCCC(=O)Nc2cc(C)on2)cc1 | n | n | 43.1 | n
Cc1cc(=O)c2c(o1)C(=O)c1occc1C2=O | n | n | n | 91.6
COc1cc(/C=C/C(=O)O)cc(S(=O)(=O)Nc2cccc(S(=O)(=O)N3CCOCC3)c2)c1OC | x | 22 | n | n
CSc1nc(N)nc2c1ncn2CC(=O)NCc1ccccc1 | n | n | n | n
CCS(=O)(=O)N1CCCCN2[C@H](C1)[C@@H](c1ccc(-c3ccccc3)cc1)[C@@H]2CO | n | 16 | n | n
O=C(c1ccccc1)C(Nc1ccccn1)c1ccccc1 (stereo not given) | n | n | 44 | n
CO[C@H]1CN(C)C(=O)c2cc(NC(=O)NC3CCCCC3)ccc2OC[C@@H](C)N(C(C)=O)C[C@H]1C | n | n | n | n
CC(C)C(=O)Nc1ccc2c(c1)C(=O)N(C)[C@H]1CC[C@H](CC(=O)Nc3cccc(F)c3)O[C@@H]1CO2 | n | n | n | n
C[C@H]1CN([C@@H](C)CO)C(=O)c2cccc(NC(=O)c3nc4ccccc4s3)c2O[C@@H]1CN(C)Cc1ccccc1 | n | n | n | n
CCN(CC(=O)Nc1c(F)cccc1F)C(=O)CCc1ccc(OC)cc1 | n | n | 44 | n
C[C@@H]1CN([C@@H](C)CO)C(=O)c2cc(NS(=O)(=O)c3ccccc3)ccc2O[C@@H]1CN(C)Cc1ccc(Oc2ccccc2)cc1 | n | 20 | n | n
COc1ccc(NC(=O)Cc2ccccc2)cn1 | n | n | n | n
CC(=O)c1ccc(NC(=O)COC(=O)C2CCN(S(=O)(=O)c3cccs3)CC2)cc1 | n | n | n | n
COc1ccc(NC(=O)c2ccc3c(SCC(=O)O)c4c(nc3c2)CCCC4)cc1Cl | n | n | n | n
CO[C@@H]1CN(C)C(=O)c2ccc(NC(=O)C3CC3)cc2OC[C@@H](C)N(C(=O)Cc2ccccn2)C[C@H]1C | n | n | n | 39
Cc1cccc(S(=O)(=O)N2CCCCN3[C@H](CO)[C@@H](c4ccc(-c5ccccc5)cc4)[C@@H]3C2)c1 | n | 16 | n | n
N#Cc1c(SCC(=O)Nc2nc3ccccc3s2)sc2c(O)cc(=O)[nH]c12 | n | n | n | 60
O=C(NNc1ccccc1)C(CCO)C(=O)NNc1ccccc1 | n | 111.9 | n | n
C[C@@H]1CN([C@H](C)CO)C(=O)c2cc(NC(=O)CCC(F)(F)F)ccc2O[C@H]1CN(C)S(=O)(=O)c1cn(C)cn1 | n | n | n | n
Cc1ccc(S(=O)(=O)N2C[C@@H](C)[C@]3(C2)[C@H](O)[C@H](OC(=O)NCc2ccco2)C[C@H]2C(=O)N(c4ccccc4)C(=O)[C@H]23)cc1 | n | 21.6 | n | n
C[C@@H]1CN([C@H](C)CO)C(=O)Cc2cc(NS(=O)(=O)c3cn(C)cn3)ccc2O[C@H]1CN(C)C | n | n | n | n
COC1CCN(Cc2cn(Cc3ccccc3)nc2-c2cc3ccccc3o2)CC1 | x | n | n | n
O=C1C=CC(=O)c2c(O)c(CO)c(CO)c(O)c21 | n | 15.5 | n | 99.1
Cc1cc(=O)n(Cc2ccccc2)c2ccccc12 | n | n | n | n
COc1cc(/C=C/CN2CCN(Cc3ccc(C)o3)C(CCO)C2)ccc1O (stereo not given) | n | n | n | n
SMILES | ERAP1 HTS inh | SIRT5 block | FGF22 binding | CASP6 VEID inh
CC(C)[C@H](NS(=O)(=O)c1cccc(Cl)c1)C(=O)OCC(=O)N1CCN(c2ccccc2)CC1 | n | n | n | n
C/C=C/c1ccc([C@H]2[C@@H](CO)N(C(=O)CN(C)C)C23CN(C(=O)C2CC2)C3)cc1 | n | n | x | n
COc1ccccc1CCN=C(N)NS(=O)(=O)c1ccc(F)cc1 | n | n | n | n
CCN(CC(=O)Nc1ccccc1OC)CC(=O)Nc1sccc1C#N | n | 15.4 | n | n
Cc1ccc(NC(=O)c2cnccn2)cc1S(=O)(=O)N1CCCCCC1 | n | x | 43.0 | n
CCOC(=O)c1c(NC(=O)CC2SC(N)=NC2=O)sc(C)c1C (stereo not given) | n | n | 43 | n
C[C@@H]1CN([C@H](C)CO)C(=O)c2cc(-c3cncnc3)cnc2O[C@@H]1CN(C)C(=O)c1cccc(F)c1 | n | n | x | n
O=C(N[C@H]1CC[C@@H](CCn2cc(C3(O)CCCC3)nn2)O[C@@H]1CO)C1CCCCC1 | n | n | n | n
Cc1noc(C)c1S(=O)(=O)Nc1ccc2c(c1)C(=O)N([C@H](C)CO)C[C@H](C)[C@@H](CN(C)C(=O)Cc1ccccc1)OCCCC[C@H](C)O2 | n | n | n | n
Cc1ccccc1C(=O)NCC(=O)O | n | n | 43 | n
CO[C@H]1CN(C)C(=O)c2ccc(NC(=O)c3ccc(F)cc3)cc2OC[C@H](C)N(C(=O)c2ccc(F)cc2)C[C@@H]1C | n | n | n | n
CC(=O)c1sc2nc(CSc3nncn3C)[nH]c(=O)c2c1C | n | n | 44 | n
COc1ccc([Si](C)(C)[C@@H]2[C@@H](CCO)O[C@]3(C(=O)N(Cc4ccccc4)c4ccc(N5C(=O)c6cccc7cccc5c67)cc43)[C@H]2C)cc1 | n | n | n | n
COc1ccccc1C=NNC(=O)C(=O)NN=Cc1ccccc1OC | n | x | 43.3 | n
Cc1cc(N2CCCC2)ccc1NC(=O)CN1C(=O)NC2(CCCCC2)C1=O | n | n | n | 39
C=C[C@H](OC)[C@@H](OC(=O)Nc1ccc(SC)cc1)c1ccc(OCCO)cc1 | n | n | n | n
N=c1c(C(=O)NC2CCCCC2)cc2c(=O)n3ccccc3nc2n1CC1CCCO1 (stereo not given) | 102.7 | n | n | n
CCCN(C)C[C@H]1Oc2cc(C#CC(C)(C)O)ccc2S(=O)(=O)N([C@H](C)CO)C[C@H]1C | n | n | n | n
CS(=O)(=O)N1CCCCN2[C@H](C1)[C@@H](c1ccc(-c3cccc(C#N)c3)cc1)[C@@H]2CO | n | n | n | n
O=C(O)CN1C(=O)/C(=C\c2cccc(OCc3ccc(Cl)cc3Cl)c2)SC1=S | n | 15 | n | 60
C[C@@H]1CCCCO[C@H](CN(C)C(=O)Nc2ccccc2)[C@@H](C)CN([C@@H](C)CO)C(=O)c2cc(NC(=O)c3ccncc3)ccc2O1 | n | n | x | n
C[C@@H]1CN([C@@H](C)CO)S(=O)(=O)c2ccc(/C=C/c3ccccc3)cc2O[C@H]1CN(C)C(=O)NC1CCCCC1 | n | 22.4 | n | n
C[C@H](CO)N1C[C@H](C)[C@H](CN(C)C(=O)Nc2cccc3ccccc23)Oc2c(NC(=O)c3nc4ccccc4s3)cccc2C1=O | n | n | n | n
